Screening data as filed in PubChem.
The list is not random: actives were taken first. Their share in the collection is about 4.6%.
hgDAF12 agonist: agonists of H. glycines DAF-12 nuclear receptor. HEK293 GAL4-hgDAF12 UAS-luciferase reporter, agonist luminescence; normalized to butyrate control. activation, % at 6.8 µM. actives 1.8% (n = 370,000). AID 687014;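 active = activation above a cutoff set at the mean of all screened compounds plus 3 SD, cut at about 10% in these data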;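 note: 0% = DMSO wells and 100% = sodium butyrate wells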
DAX1 inh-1: inhibits human nuclear receptor DAX1. HEK293 Gal4-DAX1 luciferase reporter, luminescence. AID 504766. inhibition, % at 6.75 µM. P51843. actives 0.99% (n = 340,000);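 active = inhibition above the mean over all tested compounds plus 3 SD, cut at about 4.2% in these data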;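 note: 0% = DAX1-transfected cells with DMSO and 100% = empty-vector control cells with DMSO; inhibition shows as a rise in luminescence from relieved DAX1 repression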
ssDAF-12 act: activators of S. stercoralis DAF-12 nuclear receptor. HEK293 ssDAF-12/GRIP1 lit1-tk-luc reporter, luminescence; % of 3 µM dafachronic acid response. activation, % at 6.8 µM. actives 1% (n = 370,000);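 active = activation above the mean over all tested compounds plus 3 SD, cut at about 0.9% in these data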;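 note: 0% = DMSO-only wells and 100% = 3 µM delta7-dafachronic acid wells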
DAX1 inh-2: DAX1 (NR0B1) inhibition, primary screen; AID 652010; inhibition, % at 6.8 µM; actives 1.1% (n = 370,000); HEK293T StAR-luciferase reporter, SF-1/DAX-1 repression relief;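 active = inhibition above the mean over all tested compounds plus 3 SD, cut at about 3.6% in these data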;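 note: 0% = DAX-1 cells with DMSO and 100% = cells lacking DAX-1 with DMSO; higher inhibition means more luminescence from relief of DAX-1 repression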
hcDAF12 agonist: activates DAF-12 receptor from parasite H. contortus | HEK293 hcDAF-12 lit1-tk-luc reporter, luminescence; 0% DMSO, 100% Δ7-dafachronic acid | activation, % at 6.8 µM | actives 1.4% (n = 370,000) | AID 652067;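 active = activation above the mean of all tested compounds plus 3 SD, cut at about 5.5% in these data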;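 note: 100% = response to 3 µM Δ7-dafachronic acid high control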
Wee1 degr inh: inhibitors of human Wee1 degradation | AID 1321 | actives 1.2% (n = 220,000) | HeLa Luc-Wee1K328M stability, luciferase luminescence; 100% = proteasome inhibitor MG132 effect | reporter increase, % at 5 µM | P30291;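 active = activation above the mean of all tested compounds plus 3 SD, set per screening run, cut at about 8.8% in these data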;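 note: cells exposed to compound for 20 h before luminescence read; 0% = DMSO alone and 100% = MG132 at 30 µM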
Target sequence (P30291 whole entry K328M): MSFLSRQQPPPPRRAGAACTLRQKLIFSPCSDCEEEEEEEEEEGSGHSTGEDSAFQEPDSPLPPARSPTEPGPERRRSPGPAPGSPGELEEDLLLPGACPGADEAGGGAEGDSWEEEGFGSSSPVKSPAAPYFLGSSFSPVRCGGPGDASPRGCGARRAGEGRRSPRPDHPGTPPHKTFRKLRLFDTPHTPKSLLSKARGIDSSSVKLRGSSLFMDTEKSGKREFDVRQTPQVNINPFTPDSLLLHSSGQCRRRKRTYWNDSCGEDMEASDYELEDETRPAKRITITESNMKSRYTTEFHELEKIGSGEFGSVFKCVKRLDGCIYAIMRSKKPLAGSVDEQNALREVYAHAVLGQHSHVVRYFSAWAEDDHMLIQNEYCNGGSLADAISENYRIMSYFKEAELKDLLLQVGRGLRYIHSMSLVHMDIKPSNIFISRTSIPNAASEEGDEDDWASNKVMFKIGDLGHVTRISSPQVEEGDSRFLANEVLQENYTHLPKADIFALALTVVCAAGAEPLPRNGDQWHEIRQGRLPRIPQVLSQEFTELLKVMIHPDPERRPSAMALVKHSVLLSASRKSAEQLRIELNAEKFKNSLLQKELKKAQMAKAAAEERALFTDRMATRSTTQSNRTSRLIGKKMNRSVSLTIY
DAX1 conf: NR0B1 (human) inhibition, confirmation. HEK293T StAR-promoter luciferase reporter, SF-1/DAX-1 repression. actives 87% (n = 2,400). inhibition, % at 6.8 µM. AID 652134. shares compounds with DAX1 inh-2;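 active = inhibition above the average of every tested compound plus 3 SD, cut at about 3.8% in these data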;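 note: 0% = DAX-1 cells with DMSO and 100% = no DAX-1 control cells with DMSO; active compounds raise luminescence by relieving repression of the StAR reporter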
SF1 AF2mut Luc: nonselective inhibitor or artifact in SF-1 mutant DAX1 counter-screen; shares compounds with DAX1 inh-2; HEK293 StAR-luciferase, SF-1 AF2 mutant, luminescence; inhibition, % at 6.8 µM; actives 78% (n = 2,400); AID 652136;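 active = inhibition above the mean of all tested compounds plus 3 SD, cut at about 3% in these data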;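 note: 0% = DAX-1 transfected cells with DMSO and 100% = cells without DAX-1 with DMSO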
* marks the source's active call; other numbers are inactive results; . = not tested or not shown.

SMILES	hgDAF12 agonist	DAX1 inh-1	ssDAF-12 act	DAX1 inh-2	hcDAF12 agonist	Wee1 degr inh	DAX1 conf	SF1 AF2mut Luc
O=C(NC1CCCCC1)c1ccc(-c2cccc([N+](=O)[O-])c2)o1	8.9	1.0	-0.1	7.9*	2.4	.	10.9*	4.1*
COc1cccc(OCc2nc3ccccc3[nH]2)c1	9.8	2.3	-0.1	5.5*	2.8	10.6*	6.3*	7.0*
Cc1ccc(NC(=S)Nc2ccc3nc(-c4ccccn4)c(-c4ccccn4)nc3c2)cc1C	.	-1.7	.	.	.	-2.7	.	.
CN(C)c1ccc(/C=C(\C#N)c2ccccn2)cc1	0.0	-4.1	-1.2	1.9	0.7	-4.5	.	.
O=C(CSc1nc2[nH]c(=O)cc(O)c2s1)Nc1cccc(Br)c1	-0.5	0.8	-1.2	5.7*	-0.2	.	2.2	2.1
CC(C)Oc1ccc(Cl)cc1Nc1nc(NCCO)nc(N2CCCC2)n1	-3.5	-0.9	-1.2	0.2	2.1	.	.	.
O=C(NCC(=O)N1CCCCC1)c1sc2ccccc2c1Cl	8.3	2.2	0.0	5.8*	0.6	.	5.5*	3.4*
Cc1occc1C(=O)n1cnc2ccccc21	.	.	.	.	.	0.5	.	.
CCCCN(CC)CCCNC(=O)c1cc2c(=O)n(C)c3ccccc3c2n1C	0.9	3.2	-1.6	4.7*	-0.9	5.1	8.7*	1.9
CCOC1=C2[C@@H](CN(S(=O)(=O)c3ccc(C)cc3)[C@H]2c2ccccc2Cl)[C@H]2C(=O)N(C)C(=O)[C@H]2C1	5.3	.	-1.8	-0.1	-0.8	.	.	.
Cc1cscc1-c1ccc(C(=O)Nc2c(C)cccc2C)o1	-4.1	.	-0.9	4.5*	-3.0	.	-1.0	-0.5
O=c1ccncn1C1OC(CO)C(O)C1O (configuration not stated)	-2.0	1.8	-0.7	-0.1	-1.4	.	.	.
CC(C)c1ccc(NC(=O)c2ccc3snnc3c2)cc1	12.4*	1.1	0.3	5.0*	4.7	.	2.6	0.7
Cc1[nH]n(-c2cccc(Cl)c2)c(=O)c1C=NCc1ccco1	11.6*	5.7*	0.5	5.8*	4.2	5.7	8.3*	5.1*
COc1ccc2sc(NC(=O)c3ccco3)nc2c1	10.3	-2.1	-0.3	6.2*	4.3	-0.9	10.1*	2.6
Clc1cccc(CNc2ccn3nc(-c4cccc(OCc5ccccc5)c4)cc3n2)c1	-3.0	.	-0.2	-1.7	-0.8	.	.	.
O=C(CC(Nc1ccccc1Cl)C(=O)O)c1ccccc1 (configuration not stated)	5.3	4.0	-1.2	-0.8	2.0	-0.4	.	.
CCOC(=O)C1=CCN(S(=O)(=O)c2ccc(C)cc2)C1c1ccc(CC)cc1 (configuration not stated)	-2.4	.	-1.6	-0.9	-0.7	.	.	.
NC(=O)c1ccccc1N/C=C/C(=O)c1ccc(F)cc1	10.8*	1.4	0.1	5.2*	3.5	6.8	9.7*	6.4*
O=C(Nc1cccc(C(=O)O)c1)Nc1ccc2c(c1)OCO2	4.0	-5.3	-0.8	6.8*	4.5	.	6.3*	5.5*
COc1ccc(C(=O)ON=C2CCN(c3ccc([N+](=O)[O-])cc3)CC2)cc1	0.0	0.7	-1.1	-0.8	-0.2	-1.2	.	.
COc1ccccc1Cc1c(-c2ccc(C)cc2)nc2c(C)cc(Br)cn12	4.8	.	0.7	5.3*	2.8	.	-0.4	-0.4
O=C(COc1ccc(Cl)cc1Cl)NC(=O)NC1CCCC1	12.3*	0.4	-0.5	5.0*	3.2	.	4.1*	1.0
CCC(c1ccc(OC)cc1)c1cn(C)c2ccccc12 (configuration not stated)	-0.1	.	-0.8	0.4	2.2	.	.	.
Cc1ccc(C)c(OCc2cc(C(=O)N3CCOCC3)no2)c1	7.0	1.4	-0.2	5.7*	5.4	.	5.3*	4.7*
SMILES	hgDAF12 agonist	DAX1 inh-1	ssDAF-12 act	DAX1 inh-2	hcDAF12 agonist	Wee1 degr inh	DAX1 conf	SF1 AF2mut Luc
Cc1cccc(C)c1NC(=O)C1(C)CSCC(=O)N1C1CCN(Cc2ccccc2)CC1 (configuration not stated)	-2.0	.	-0.8	-0.5	-1.2	.	.	.
CN(C)c1ccc(NC(=O)c2cnsn2)cc1	10.4	-0.7	-0.5	6.3*	3.5	-3.2	7.4*	1.7
C=CCOCCn1[nH]c2ccccc2c1=O	0.9	0.6	-1.1	-0.3	-0.3	.	.	.
O=C(/C=C/c1ccc(F)cc1)NCC1(c2ccccc2)CCOCC1	-2.5	0.1	-1.6	-0.8	-1.2	-1.9	.	.
CCCCC[C@H](C)N1C[C@H](COCc2ccccc2)Oc2cc(N3CCC[C@@H]3COC)ccc2S1(=O)=O	0.7	.	-1.4	5.4*	1.1	.	0.5	-0.6
Cc1cccc(OCC(=O)Nc2cccc(O)c2)c1	6.4	1.6	-0.7	2.2	0.7	-2.2	.	.
CCOc1cc(N2CCC(O)CC2)ccc1Nc1ncc2c(n1)N(C)c1ccccc1C(=O)N2C	-8.2	.	-0.4	5.9*	3.6	.	-0.5	-9.4
O=C(Nc1ccccc1)c1ccc(NC(=O)C2CC2)cc1	5.2	0.4	-0.7	6.5*	0.2	.	7.7*	5.2*
COc1ccc(-c2nc(SCC(=O)NC3CCCCC3)n[nH]2)cc1	-3.4	-0.7	-1.4	-3.5	-2.6	.	.	.
COc1c(OC(C)=O)ccc(/C=C/c2ccc3ccccc3n2)c1[N+](=O)[O-]	8.9	2.5	0.2	5.1*	3.6	2.9	11.8*	6.2*
CN(C(=O)c1ccc2c(c1)S(=O)(=O)N=C1CCCCCN12)c1ccccc1	2.4	-1.4	-0.7	1.1	0.2	.	.	.
O=C1CCn2nc(-c3ccc(Cl)cc3)cc2N1	7.6	2.7	1.0*	5.3*	4.5	4.6	6.3*	4.3*
CC(c1ccco1)N(C(=O)C12CC3CC(CC(C3)C1)C2)c1ccccn1 (configuration not stated)	0.2	-1.2	-0.8	0.5	0.0	-0.8	.	.
CC(C)N=C1NN=C(c2ccc(F)cc2)CS1	12.6*	0.6	-0.7	5.9*	4.7	-1.3	11.0*	6.0*
COc1ccc(S(=O)(=O)NC(=O)C2(C)CCN2C(=O)C2(c3ccccc3)CC2)cc1 (configuration not stated)	-2.8	.	-1.1	1.6	1.4	.	.	.
Brc1ccccc1-c1nc2c3ccccc3ncn2n1	10.9*	1.8	-0.1	4.6*	6.0*	.	9.0*	6.4*
O=C(C=Cc1ccc2c(c1)OCO2)OCC=Cc1ccc2c(c1)OCO2	-3.3	-1.2	-0.4	-0.2	-0.9	.	.	.
Cc1nn(-c2ccccc2)c(C)c1C(=O)OCC(=O)Nc1ccccc1F	10.2	0.9	0.2	7.4*	1.6	.	7.0*	3.6*
COc1ccc(OC)c(NC(=O)COC(=O)c2n[nH]c3ccccc23)c1	0.2	-1.1	-1.3	0.2	0.3	.	.	.
